Assay [1] is described as follows: qHTS for Inhibitors of Plasmodium falciparum (DD2) proliferation (AID 504314). Also: potency is read from the fitted curve at half-maximal effect.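 As to activity, negative = inhibition: parasite DNA measured by SYBR Green fluorescence after red cell lysis; plate controls were DMSO vehicle for no effect and artemisinin wells for full effect.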 In short, it runs like this: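 Fluorescence read-out (ex 485/em 535 nm) of SYBR Green-stained parasite DNA quantifies intraerythrocytic growth. Cultures at 0.3% parasitemia and 2.5% hematocrit were treated for 72 h; data normalized to DMSO and 0.29 uM artemisinin wells.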
For orientation: In qHTS, concentration-response curves come from the screen itself.

Assay [2] in a line: qHTS for Inhibitors of Plasmodium falciparum (GB4) proliferation (AID 504315). Also: nearly all actives have a fitted effect of over 50% in size. Also: potency is read from the fitted curve at half-maximal effect.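 As to activity change, negative = inhibition: 0% = DMSO vehicle and -100% = 0.29 µM artemisinin control.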 In short, it runs like this: (§1)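 Erythrocytes infected with P. falciparum line (0.3% parasitemia, 2.5% hematocrit final) incubated with compounds 72 h at 37 °C, 5% CO2; SYBR Green lysis buffer added, fluorescence read next day. Normalized to 0.29 uM artemisinin and DMSO.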
Assay [3] can be described thus: qHTS for Inhibitors of Plasmodium falciparum (7G8) proliferation (AID 504316). Also: nearly all actives have a fitted effect of over 65% in size. Also: potency is read from the fitted curve at half-maximal effect.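 As to activity change, negative = inhibition: series mostly up to about 6.7 µM; 0% = DMSO vehicle and -100% = 0.29 µM artemisinin full kill.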 In short, it runs like this: as §1
A short description of assay [4]: qHTS for Inhibitors of Plasmodium falciparum (CP250) proliferation (AID 504320).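 Also: plate controls were DMSO vehicle for no effect and 0.29 µM artemisinin control for full effect.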 The method, boiled down: as §1
The target in assay [5] is Atrial natriuretic peptide receptor 1 (Homo sapiens) (UniProt P16066). Kind of assay: Natriuretic polypeptide receptor (hNpr1) antagonism - Pilot CMLD screen (AID 1347052; calls by dose curve;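 also: HEK293 cells with hNpr1 stimulated by hNppA peptide at 0.1 nM; cGMP level read as GloSensor luciferase luminescence after agonist stimulation; series mostly up to about 9.2 µM; % is scaled to controls: 0 for no effect and ±100 for the full control effect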).
Atrial natriuretic peptide receptor 1 (Homo sapiens), sequence (P16066 whole entry, looked up): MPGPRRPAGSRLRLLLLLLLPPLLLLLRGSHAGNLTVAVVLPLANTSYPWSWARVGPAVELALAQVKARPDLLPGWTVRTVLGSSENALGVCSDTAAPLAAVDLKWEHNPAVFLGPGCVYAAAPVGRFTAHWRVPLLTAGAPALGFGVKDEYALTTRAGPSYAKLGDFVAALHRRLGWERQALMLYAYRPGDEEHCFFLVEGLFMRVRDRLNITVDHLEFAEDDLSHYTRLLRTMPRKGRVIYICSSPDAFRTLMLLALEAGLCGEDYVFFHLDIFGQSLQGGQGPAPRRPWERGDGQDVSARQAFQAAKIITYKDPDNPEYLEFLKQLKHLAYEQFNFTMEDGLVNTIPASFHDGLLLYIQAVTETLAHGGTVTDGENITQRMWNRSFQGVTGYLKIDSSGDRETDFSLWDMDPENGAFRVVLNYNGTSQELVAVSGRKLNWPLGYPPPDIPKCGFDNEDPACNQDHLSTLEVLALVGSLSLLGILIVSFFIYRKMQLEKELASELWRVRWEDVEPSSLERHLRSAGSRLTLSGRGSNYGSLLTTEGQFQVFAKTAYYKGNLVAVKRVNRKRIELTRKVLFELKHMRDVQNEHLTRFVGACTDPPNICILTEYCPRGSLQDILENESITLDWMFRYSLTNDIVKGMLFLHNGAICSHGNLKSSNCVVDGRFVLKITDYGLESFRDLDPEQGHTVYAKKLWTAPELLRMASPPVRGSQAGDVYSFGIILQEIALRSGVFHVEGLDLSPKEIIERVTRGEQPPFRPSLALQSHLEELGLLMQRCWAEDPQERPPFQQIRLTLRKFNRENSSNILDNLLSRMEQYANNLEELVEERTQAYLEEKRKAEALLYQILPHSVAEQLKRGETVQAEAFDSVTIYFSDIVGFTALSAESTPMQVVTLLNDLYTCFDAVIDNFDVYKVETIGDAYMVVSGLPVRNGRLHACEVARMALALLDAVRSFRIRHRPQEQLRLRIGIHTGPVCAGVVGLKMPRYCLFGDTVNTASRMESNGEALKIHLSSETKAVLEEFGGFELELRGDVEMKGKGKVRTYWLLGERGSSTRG
Assay [6] can be described thus: qHTS for Inhibitors of Plasmodium falciparum (HB3) proliferation (AID 504318). Also: nearly all actives have a fitted effect of over 60% in size. Also: potency is read from the fitted curve at half-maximal effect.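 As to activity change, negative = inhibition: 0% = DMSO vehicle and -100% = artemisinin control.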 The method, boiled down: as §1
Assay [7] deals with Cytochrome P450 3A4 (Homo sapiens) (UniProt P08684). Kind of assay: qHTS Assay for Inhibitors and Substrates of Cytochrome P450 3A4 (AID 884). Also: series mostly up to about 57 µM; % is scaled to controls: 0 for no effect and ±100 for the full control effect; nearly all actives have a fitted effect of over 50% in size. In short, it runs like this:
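20 nM human CYP3A4 with 25 uM Luciferin-PPXE (at KM) in 200 mM KPO4, preincubated 10 min with compound; NADPH regeneration started a 60 min RT reaction. Luciferin detected by luminescence, normalized to 57 uM ketoconazole as full inhibition.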

Assay [8] has as its target Cytochrome P450 2D6 (Homo sapiens) (UniProt P10635). Kind of assay: qHTS Assay for Inhibitors and Substrates of Cytochrome P450 2D6 (AID 891).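 Also: luciferin methyl ether substrate demethylated by CYP2D6 with NADPH regeneration; % is scaled to controls: 0 for no effect and ±100 for the full control effect; nearly all actives have a fitted effect of over 60% in size.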 The method, boiled down:
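Human CYP2D6 (5 nM) with 30 uM Luciferin-ME EGE (at Km) in 100 mM KPO4, compound preincubated 10 min, then NADPH regeneration system for 60 min at room temperature. Luciferin read by luminescence; normalized to 1.43 uM quinidine.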

Assay [9] deals with Cytochrome P450 2C19 (Homo sapiens) (UniProt P33261). Kind of assay: qHTS Assay for Inhibitors and Substrates of Cytochrome P450 2C19 (AID 899). Also: nearly all actives have a fitted effect of over 60% in size. Also: potency is read from the fitted curve at half-maximal effect. As to activity, negative = inhibition: % is scaled to controls: 0 for no effect and ±100 for the full control effect. In short, it runs like this: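 Luminescent read-out of luciferin formed from Luciferin-H EGE (10uM, equal to KM). Enzyme 5nM in 50mM KPO4; compound added, 10 min at 37C, then NADPH regenerating system for 60 min at 37C. Full inhibition defined by 57uM ketoconazole.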
Cytochrome P450 2C19 (Homo sapiens), sequence (P33261 whole entry, looked up): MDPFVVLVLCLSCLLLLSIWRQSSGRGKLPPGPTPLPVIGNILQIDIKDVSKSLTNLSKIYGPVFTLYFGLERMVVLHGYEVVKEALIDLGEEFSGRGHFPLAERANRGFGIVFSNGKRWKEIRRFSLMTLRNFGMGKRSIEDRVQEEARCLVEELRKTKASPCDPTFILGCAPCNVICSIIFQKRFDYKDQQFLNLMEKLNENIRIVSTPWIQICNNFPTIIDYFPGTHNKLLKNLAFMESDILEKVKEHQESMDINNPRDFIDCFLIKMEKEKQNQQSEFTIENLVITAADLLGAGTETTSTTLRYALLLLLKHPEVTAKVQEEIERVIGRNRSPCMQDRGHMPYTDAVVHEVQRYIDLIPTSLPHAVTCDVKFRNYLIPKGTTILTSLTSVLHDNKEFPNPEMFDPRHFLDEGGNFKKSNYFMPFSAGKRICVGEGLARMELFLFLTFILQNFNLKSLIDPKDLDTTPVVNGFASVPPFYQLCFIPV

The target in assay [10] is Cytochrome P450 2C9 (Homo sapiens) (UniProt P11712). Kind of assay: qHTS Assay for Inhibitors and Substrates of Cytochrome P450 2C9 (AID 883). Also: % is scaled to controls: 0 for no effect and ±100 for the full control effect; nearly all actives have a fitted effect of over 60% in size. In short, it runs like this: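 10nM CYP2C9 + 100uM Luciferin-H (=KM), 25mM KPO4; cpd 10 min 37C; NADPH regen, 60 min 37C; stop/detect with P450 Glo-Buffer 20 min; luminescence. Norm. to 57uM sulphaphenazole as full inhibition.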
Cytochrome P450 2C9 (Homo sapiens), sequence (P11712 whole entry, looked up): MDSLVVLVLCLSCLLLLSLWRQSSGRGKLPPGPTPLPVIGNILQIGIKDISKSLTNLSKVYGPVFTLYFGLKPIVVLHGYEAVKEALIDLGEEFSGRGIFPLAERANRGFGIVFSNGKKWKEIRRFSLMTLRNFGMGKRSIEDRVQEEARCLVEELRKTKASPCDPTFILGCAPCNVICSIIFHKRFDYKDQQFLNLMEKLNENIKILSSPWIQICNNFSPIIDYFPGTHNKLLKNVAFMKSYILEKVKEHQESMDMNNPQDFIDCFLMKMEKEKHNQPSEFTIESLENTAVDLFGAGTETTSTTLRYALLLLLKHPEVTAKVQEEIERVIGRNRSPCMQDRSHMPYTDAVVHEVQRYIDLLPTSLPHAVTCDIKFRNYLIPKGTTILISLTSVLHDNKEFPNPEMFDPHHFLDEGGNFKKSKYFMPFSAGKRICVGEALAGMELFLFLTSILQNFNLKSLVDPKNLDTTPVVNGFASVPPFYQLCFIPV

Each structure is given as a SMILES string. Inconclusive results are not listed. Where a structure was tested more than once in an assay, its records may differ in their call. Active and inactive are the calls of the source. Unless noted, calls follow the shape of the dose curve; as a rule, active = well fitted curve in the direction sought with a large enough effect; inconclusive = small, poorly fitted or top-dose-only effect, or another doubt; inactive = no such curve, though single readings can be large; an effect the other way counts as inactive or inconclusive.

These results are taken from PubChem BioAssay (NCATS).

Cytochrome P450 2D6 (Homo sapiens), sequence (P10635 whole entry, looked up): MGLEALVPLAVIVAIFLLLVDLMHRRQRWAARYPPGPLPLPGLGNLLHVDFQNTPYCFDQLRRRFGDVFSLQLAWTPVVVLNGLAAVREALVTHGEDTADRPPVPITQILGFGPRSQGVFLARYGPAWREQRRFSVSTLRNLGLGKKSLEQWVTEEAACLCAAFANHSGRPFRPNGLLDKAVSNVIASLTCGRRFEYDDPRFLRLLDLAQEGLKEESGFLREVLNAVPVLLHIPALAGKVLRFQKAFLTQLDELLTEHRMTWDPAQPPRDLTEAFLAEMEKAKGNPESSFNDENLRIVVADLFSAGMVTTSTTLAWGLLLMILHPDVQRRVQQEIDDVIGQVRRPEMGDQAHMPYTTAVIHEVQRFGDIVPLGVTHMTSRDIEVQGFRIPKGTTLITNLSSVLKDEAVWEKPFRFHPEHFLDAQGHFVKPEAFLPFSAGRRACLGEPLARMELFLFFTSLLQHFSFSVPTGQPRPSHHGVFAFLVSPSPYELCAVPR
Cytochrome P450 3A4 (Homo sapiens), sequence (P08684 whole entry, looked up): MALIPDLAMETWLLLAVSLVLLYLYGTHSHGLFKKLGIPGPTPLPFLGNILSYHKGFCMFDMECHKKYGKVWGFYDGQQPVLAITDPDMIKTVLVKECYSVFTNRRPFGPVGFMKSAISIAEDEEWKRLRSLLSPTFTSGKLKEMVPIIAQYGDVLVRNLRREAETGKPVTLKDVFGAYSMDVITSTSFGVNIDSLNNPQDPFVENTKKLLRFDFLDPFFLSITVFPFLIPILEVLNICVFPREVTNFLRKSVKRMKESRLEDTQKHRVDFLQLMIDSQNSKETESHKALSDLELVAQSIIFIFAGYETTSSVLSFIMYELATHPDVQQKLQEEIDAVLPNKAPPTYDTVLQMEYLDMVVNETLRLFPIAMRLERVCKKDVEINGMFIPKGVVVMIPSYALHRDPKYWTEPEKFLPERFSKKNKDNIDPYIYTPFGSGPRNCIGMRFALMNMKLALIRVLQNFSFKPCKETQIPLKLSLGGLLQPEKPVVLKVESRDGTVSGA

For the molecule `O[C@@H]1CO[C@@H](C=Cc2ccccc2)[C@H]1OCc1cccc(Br)c1`, the Potency entry in assay [1], in assay [2], in [3], in assay [4] and in assay [5] was “inactive” throughout.
Take `COC1=CC2C(=O)C(C(c3ccccc3)C2C)C1(C)O` (stereo not given): the Potency entry in assay [1], in assay [2], in [3], in [4] and in assay [5] was “inactive” in each case.
On to `CCN1C(=NCCc2ccc(Br)cc2)NC(c2ccccc2)C(C(=O)OC)=C1C` (stereo not given), for which the Potency result in [1], in assay [2], in [3], in [4] and in [5] was “inactive” each time.
`COC(=O)CCC(=O)OC1(C)C(=O)C=C2C=C(C3CC3)N(CCc3c[nH]c4ccccc34)C=C2C1=O` (stereo not given): the Potency result in assay [1], in assay [2], in assay [3], in assay [4] and in [5] was “inactive” throughout.
Turning to `COC1=C[C@H](C(=O)NCc2ccc(OC)cc2)C(C)C(c2ccccc2)CC1=O` (stereo not given in full), the Potency entry in assay [1], in [2], in assay [3], in assay [4] and in assay [5] was “inactive” in each case.
Take `CCOC(=O)N1C2=NC(C(=O)OC)=C(C(=O)OC)[C@@H]3Nc4ccccc4[C@]23C[C@H]1C(=O)OC`: the activity, negative = inhibition in assay [1] was -0.255% [at 1.12 µM] (inactive). For the same molecule, in assay [2], the Potency is 1.9 µM (active) and inactive. Also, the Potency entry in [3], in assay [4] and in [5] was “inactive” in each case.
On to `COc1ccc(-c2nc3c(c4c2C[C@H](c2ccccc2)OC4)CN(C(=O)N[C@@H](C)c2ccccc2)CC3)c(C)c1`, for which, in assay [1], the activity, negative = inhibition was 3.19% [at 1.12 µM] (inactive). In addition, the Potency result in assay [2], in assay [4] and in assay [5] was “inactive” in each case. In addition, the Potency in assay [3] is 1690 nM (active).
With `CCOC(=O)OC[C@H]1O[C@H](C#Cc2ccc(C)cc2C)C=C[C@H]1OC(=O)OCC`, the Potency result in assay [1], in assay [2], in assay [3], in [4] and in assay [5] was “inactive” throughout.
`Cc1cc(C)c(S(=O)(=O)OC[C@H]2C=CC[C@@H](CCC[C@H]3O[C@H](C(=O)OC(C)C)CC[C@@H]3C)O2)c(C)c1`: the Potency entry in assay [1], in [2], in [3], in [4] and in assay [5] was “inactive” in each case.
Turning to `CCOC(=O)CN1C(=O)N(CC)C(C)=C(C(=O)OC)C1c1ccccc1` (stereo not given), the Potency entry in [1], in assay [2], in [3], in [4] and in assay [5] was “inactive” throughout.
`CCN1C(=O)N(S(=O)(=O)C(F)(F)F)C(c2ccccc2)C(C(=O)OC)=C1C` (stereo not given): the Potency result in assay [1], in assay [2], in assay [3], in assay [4] and in [5] was “inactive” throughout.
With `O=P1(O)Oc2c(-c3ccccc3)cc3ccccc3c2-c2c(c(-c3ccccc3)cc3ccccc23)O1`, the Potency entry in assay [1], in assay [2], in assay [3], in assay [4] and in assay [5] was “inactive” each time.
`C=C(C(C)=O)C(O)c1ccc(C(F)(F)F)cc1` (stereo not given): the Potency entry in [1], in [2], in [6] and in [5] was “inactive” in each case.
As to `C=CCN1C(=O)[C@]2(OCCC=C[C@H]2C)c2ccccc21`, the Potency result in [1], in assay [2], in assay [6], in assay [4] and in assay [5] was “inactive” throughout.
With `CC(C)C(=O)NC(=O)[C@@H]1CCCN1C(=O)C=Cc1ccccc1`, the Potency entry in assay [1], in [2], in assay [6], in assay [4] and in [5] was “inactive” each time.
For `CC(C)=CCN1C(=O)[C@]2(O[C@H](COc3ccccc3)CC3=CCCC32)c2c(Br)cccc21` (stereo not given in full), the Potency is 3780 nM (active) in [1], 1.9 µM (active) in assay [2] and 1900 nM (active) in assay [6]. Moreover, the Potency result in assay [5] is “inactive”.
On to `C=CCNC(=O)[C@H]1C=C(OC)C(=O)C[C@H](c2ccccc2)[C@H]1C`, for which the Potency result in [1], in assay [2], in assay [6], in assay [4] and in assay [5] was “inactive” throughout.
Consider `CCN1C(=NCCc2ccccn2)NC(c2cccc(C(F)(F)F)c2)C(C(=O)OC)=C1C` (stereo not given), for which the results for the Potency in [1] and in assay [2] were 533 nM (active) and 0.301 µM (active), respectively. Besides, the Potency entry in assay [6] and in assay [5] was “inactive” throughout.
As to `COC(=O)C12CC3(CCC4C5C(C(OCc6ccccc6)C41)C52)OCCO3` (stereo not given), the figures for the activity change, negative = inhibition in assay [7] and in assay [8] were -29.8% [at 11.4 µM] (inactive) and 0.322% [at 11.4 µM] (inactive), respectively. Further, in assay [9], the Potency is 1580 nM (active). The Potency entry in assay [1], in assay [2], in assay [3] and in assay [5] was “inactive” throughout.
`COc1ccc(C=CNC(=O)Cc2ccc(OC)c(OC)c2)cc1`: the Potency entry in assay [1], in [2], in [6], in assay [4] and in [5] was “inactive” throughout.
For `Cn1c(-c2ccccc2)c(O)c(=O)c2ccccc21`, the activity change, negative = inhibition was -1.19% [at 11.4 µM] (inactive) in assay [10] and 4.63% [at 11.4 µM] (inactive) in assay [8]. Further, the activity, negative = inhibition in [9] is 50% [at 11.4 µM] (inactive). The Potency entry in assay [1], in assay [2], in assay [3] and in assay [5] was “inactive” each time.
Regarding `CCN1C(=NCc2ccc(OC)cc2)N[C@@H](CCc2ccccc2)[C@H](C(=O)NCc2ccc(OC)cc2)[C@H]1C`, the Potency result in assay [1], in assay [2], in assay [3], in [4] and in assay [5] was “inactive” in each case.
Regarding `C=CC[C@@H]1C=CC(ON=C(C)CCC(=O)OC[C@H]2O[C@H](C#Cc3ccccc3)C=C[C@H]2Oc2ccc(C)cc2)[C@H](CO)O1` (stereo not given in full), the Potency entry in assay [1], in assay [2], in assay [6], in assay [4] and in [5] was “inactive” each time.
On to `COc1cc(C(NC(=O)C(F)(F)F)c2cc3ccccc3o2)cc(OC)c1OC` (stereo not given), for which the Potency result in [1], in assay [2], in assay [3], in [4] and in [5] was “inactive” each time.
Consider `CCOC(=O)NN=C1C[C@@H](O)[C@@H](O)[C@@H]2[C@H]3C(=O)N(C4CCCCC4)C(=O)[C@@H]3CC[C@H]12`, for which the Potency result in assay [1], in assay [2], in [6] and in assay [5] was “inactive” in each case.
Regarding `COCCN1C(=S)NC(c2cccc(F)c2)C(C(=O)OC)=C1C` (stereo not given), the Potency result in assay [1], in assay [2], in assay [6], in assay [4] and in assay [5] was “inactive” throughout.
For the molecule `COC(=O)NC(c1ccc2c(c1)OCO2)C(C(=O)OC)C(=O)OC` (stereo not given), the Potency entry in assay [1], in [2], in assay [6], in assay [4] and in assay [5] was “inactive” throughout.
